# Test results: article PMC4552634, “A New Set of Chemical Starting Points with Plasmodium falciparum Transmission-Blocking Potential for Antimalarial Drug Discovery” (PLoS ONE, 2015)
# Read-outs that look alike come from different tables or passages of the source. Out of some 13,000 compounds screened, about 3,200 (25%) showed an effect of 50% or more. Some of the results follow.
# Tested on: P. falciparum stage V gametocytes
# Parameters: BacTiter-Glo ATP luminescence viability of purified stage V gametocytes in 384-well plates, per cent inhibition versus DMSO
# Conditions: 48 h, 5 µM, inhibitor
Compound,% Inhibition,% Inhibition (% Inhibition)
O=S(=O)(Nc1ccc(-c2ccc(CN3CCCC3)cc2)cc1)c1cccc2cccnc12 [TCMDC-136475],27.58%,–
COc1ccc(C2C(C(=O)Nc3cc(OC)c(OC)c(OC)c3)c3cc(OC)c(OC)cc3C(=O)N2C)cc1 (stereo not shown) [TCMDC-125141],92.28%,–
CCCCCN1CCCC(CNS(=O)(=O)c2ccc(C(=O)Nc3ccc(C(F)(F)F)cc3)cc2)C1 (stereo not shown) [TCMDC-133679],-5.047%,–
COc1ccc(Nc2nccc(N3CCC(NC(=O)c4cc5ccccc5s4)C3)n2)cc1 (stereo not shown) [TCMDC-133614],-3.392%,–
CCN(CC)CCCC(C)Nc1c2cc(OC)ccc2nc2cc(Cl)c([N+](=O)[O-])cc12 (stereo not shown) [TCMDC-138329],-1.262%,–
COc1ccc(CCc2ccc(-c3c(C)[nH]c(C)c(Cl)c3=O)cc2)cc1OC [TCMDC-135789],86.31%,–
Cc1cc(-c2ccc3c(c2)CCN(CCC2CCC(NC(=O)/C=C/c4ccccc4F)CC2)CC3)on1 (stereo not shown) [TCMDC-139974],-78.86%,–
O=c1cc(NCc2ccccc2NCc2ccc(Cl)c(Cl)c2)[nH]c2ccccc12 [TCMDC-139499],-0.9265%,–
Cc1c(F)cc(C(=O)NC2CC2)cc1-c1ccc2c(cnn2S(=O)(=O)c2cccs2)c1 [TCMDC-135215],-11.35%,–
c1ccc(Oc2ccc(Nc3ccnc4cc(-c5cccc(CNCCN6CCOCC6)c5)ccc34)cc2)cc1 [TCMDC-138474],52.49%,–
CNC(=O)c1cnc(Nc2ccc(N3CCOCC3)cc2)nc1Nc1cccc(OC)c1 [TCMDC-141386],-63.88%,–
CN=C(NC)c1cccc(NC(=O)C=Cc2ccc(C=CC(=O)Nc3cccc(C(=NC)NC)c3)cc2)c1 [TCMDC-137213],18.83%,–
COc1ccc(OC)c(CNCC(O)c2cc(C(F)(F)F)cc(C(F)(F)F)c2)c1 (stereo not drawn) [TCMDC-140306],38.32%,–
Cc1cc(F)ccc1-c1nc(NCC(O)CNCCc2ccccc2)nc2c1ccc(=O)n2-c1c(F)cccc1F (stereo not shown) [TCMDC-141784],98.89%,–
O=S(=O)(NC1=NCCC1)c1cccc(Nc2nc(C(F)(F)F)nc3ccccc23)c1 [TCMDC-124821],-4.384%,–
O=C(NCc1cccc(C(F)(F)F)c1)c1ccc(-c2nc3cc(F)c(F)cc3[nH]2)cc1 [TCMDC-140461],13.57%,–
CCOC(=O)c1ccc(NC(=O)N(Cc2ccc(-c3ccc(CN4CCNCC4)cc3)cc2)C2CCN(Cc3ccccc3)CC2)cc1 [TCMDC-139651],101.9%,–
CCOC(=O)c1ccc(N(CCCN(CCCN(c2ccc(C(=O)OCC)cc2)S(=O)(=O)c2ccc(C)cc2)CCc2ccc(O)cc2)S(=O)(=O)c2ccc(C)cc2)cc1 [TCMDC-137351],57.74%,–
CCN(CC)CCCNc1nccc(N2CCc3ncnc(Nc4ccc(OCc5cccc(F)c5)c(Cl)c4)c3C2)n1 [TCMDC-135406],102.3%,–
COc1cc(Cc2cnc(N)nc2N)cc(OCCCN2C(=O)c3ccccc3C2=O)c1OC [TCMDC-137365],18.85%,–
O=C(O)C(F)(F)F.O=C1CCCN1CCCNCc1ccc(-c2ccc(-c3nc4cc(C(F)(F)F)ccc4[nH]3)s2)cc1 [TCMDC-132764],-35.61%,–
CCN(CC)CCNc1c2ccc(Cl)cc2nc2ccc(OC)nc12 [TCMDC-137937],-10.21%,–
CC(C)CCN1CCCN(Cc2ccc(C(=O)Nc3ccc(F)c(F)c3)cc2)CC1 [TCMDC-136391],89.43%,–
Cc1ccc2c(NN=Cc3ccc(N(C)C)cc3)cc(C)nc2c1 [TCMDC-142076],-47.79%,–

Compound,% Inhibition,% Inhibition (% Inhibition)
COc1ccc(CNCc2ccc(-c3ccc(-c4nc5ccccc5[nH]4)cc3)cc2)cc1.O=C(O)C(F)(F)F [TCMDC-132730],80.88%,–
Nc1ncc(-c2ccsc2)c2ccc(-c3cc(NCc4ccccc4)ncn3)cc12 [TCMDC-135660],18.52%,–
NC1=NC2(CCCC2)C(c2ccc(Cl)c(Cl)c2)C(N)=N1 (stereo not drawn) [TCMDC-137490],18.93%,–
Cn1nccc1C(=O)NCCNCc1ccc(-c2ccc(-c3nc4ccccc4[nH]3)s2)cc1.O=C(O)C(F)(F)F [TCMDC-133004],-2.407%,–
COc1ccc(OC(C)CNC(=O)c2cc([N+](=O)[O-])ccc2-c2ccc(OC)cc2)cc1 (stereo not shown) [TCMDC-132303],16.94%,–
CCCC(C)n1ccc2c3c(N)nc(N)nc3ccc21 (stereo not drawn) [TCMDC-137964],-7.389%,–
Cc1ccc(CNC(=O)[C@H](Cc2ccccc2)Nc2ccnc(NCC3CCCCC3)n2)cc1 [TCMDC-134709],-30.11%,–
CCCCCOc1ccc(C(O)C(CCC(CN2CCCCCC2)C(O)c2ccc(OCCCCC)cc2)CN2CCCCCC2)cc1 (stereo not shown) [TCMDC-124174],105.7%,–
Oc1c(CN2CCC(Cc3ccccc3)CC2)cc(Cl)c2cccnc12 [TCMDC-124594],97.81%,–
OCCN1CCN(C2Cc3ccc(F)cc3Sc3ccc(Cl)cc32)CC1 (stereo not drawn) [TCMDC-123467],11.59%,–
COC(=O)c1cccc(CNCc2ccc(-c3ccc(-c4nc5cccc(C)c5[nH]4)cc3)cc2)c1.O=C(O)C(F)(F)F [TCMDC-132957],77.27%,–
CC(C)CNCc1cccc(-c2ccc(CNc3ccc4ncccc4c3)cc2)c1 [TCMDC-140722],48.08%,–
O=C(NC1CC1)c1cnc(N2CCC(c3ccccc3)CC2)c(Cl)c1 [TCMDC-134605],18.88%,–
CCNCCCC(C)Nc1ccnc2cc(Cl)ccc12 (stereo not shown) [TCMDC-125876],27.58%,–
NC(=O)C1CCN(Cc2ccc(-c3ccc(-c4nc5cc(C(F)(F)F)ccc5[nH]4)cc3)cc2)CC1.O=C(O)C(F)(F)F [TCMDC-132692],-81.89%,–
Cc1cc(N2C(N)=NC(N)=NC2(C)C)ccc1Cl [TCMDC-137705],-13.35%,–
CC(C)Cn1c(Sc2ccc(C#N)c([N+](=O)[O-])c2)nnc1-c1ccc(N(C)C)cc1 [TCMDC-135612],35.05%,–
COc1cc(C=CC(=O)NC2CCC(CN3CCC(c4c[nH]c5ccccc45)CC3)CC2)cc(OC)c1 (stereo not drawn) [TCMDC-139947],16.96%,–
O=C(Nc1ccc(Cn2ncc(N3CCCNCC3)c(Cl)c2=O)cc1)Nc1ccc(-c2ccccc2)cc1 [TCMDC-141927],–,-25.81%
Cc1cc2ccc(/C=C/C(=O)NC3CCC(CCN4CCc5ccc(C#N)cc5CC4)CC3)cc2[nH]1 (stereo not shown) [TCMDC-139668],-29.35%,–
CSc1ccc(NC(=O)Nc2cc(C)nc3ccccc23)cc1 [TCMDC-139394],23.44%,–
COc1ccc(OC)c(C(O)C(C)NCc2cc(Cl)ccc2O)c1 (stereo not shown) [TCMDC-137921],36.34%,–
CCn1ncc2c(N3CCCC3=O)cc(C(=O)N[C@@H](Cc3ccccc3)[C@H](O)CNC(C)(C)c3cccc(OC)c3)cc21 [TCMDC-135063],45.35%,–
CCNS(=O)(=O)c1ccc(Oc2ccc([N+](=O)[O-])cc2)cc1 [TCMDC-137451],-0.3916%,–

Compound,% Inhibition,% Inhibition (% Inhibition)
Cc1cccc(-c2nc(Nc3ccncc3)c3cc(N(C)C)ccc3n2)n1 [TCMDC-135308],101.1%,–
COc1nc2c(CCN3CC[C@@H](NCc4cc(C#N)c5c(c4)CCO5)[C@@H](O)C3)ccnc2cc1F [TCMDC-135964],90.2%,–
CC(C)(C)c1cc(NC2CC2)nc(-c2ccccn2)n1 [TCMDC-125826],69.03%,–
O=C(CCc1cccc(O)c1)NCC(NCCCNc1cc(=O)c2ccccc2[nH]1)c1cc(Br)cc(Br)c1 (stereo not drawn) [TCMDC-140319],-27.67%,–
Cc1ccc(Nc2nnc(SCC(=O)Nc3ccc(CN4CCCC4)cc3)s2)cc1 [TCMDC-125043],65.4%,–
O=C(Nc1ccc(-c2ccccc2)c(OCCN2CCNCC2)c1)c1ccc(-c2ccc(Cl)cc2)cc1 [TCMDC-138818],100.4%,–
Cc1noc(C)c1-c1ccc(C(=C2CCCCCCC2)c2ccc(O)cc2)cc1 [TCMDC-135872],-5.918%,–
Cc1[nH]c(C)c(-c2ccc(Cl)cc2)c(=O)c1I [TCMDC-137424],41.94%,–
N#Cc1ccc(OCCN(Cc2ccccc2C(F)(F)F)c2ccc(C#N)c(C(F)(F)F)c2)cc1 [TCMDC-132799],28.83%,–
Cc1cccc2c(C3CCN(CC4CCC(NC(=O)/C=C/c5ccc(Cl)c(Cl)c5)CC4)CC3)c[nH]c12 (stereo not drawn) [TCMDC-139639],73.81%,–
NC(=NCCc1ccccc1Cl)c1ccc2ccccc2c1 [TCMDC-137524],-3.713%,–
CCNc1cc(C(=O)N[C@@H](Cc2ccccc2)[C@H](O)CNC2(CCC(C)C)CC2)cc(N2CCCCS2(=O)=O)c1 [TCMDC-135245],4.245%,–
CC(C)(C)c1ccc(Cn2nc(C(=O)N3CCN(C(=O)C4CCCO4)CC3)c3ccccc32)cc1 (stereo not shown) [TCMDC-134381],-2.653%,–
c1ccc(-c2cc(NCCCn3ccnc3)nc(-c3cccnc3)n2)cc1 [TCMDC-125422],8.996%,–
O=C(NCCc1cccc(F)c1)c1ccc(N2CCN(c3ccncc3)CC2)cn1 [TCMDC-135153],19.99%,–
COc1ccc(CON2C(N)=NC(N)=NC2(C)C)cc1OC [TCMDC-131587],8.467%,–
CC(CCON1C(N)=NC(N)=NC1(C)C)c1ccc(Cl)cc1 (stereo not shown) [TCMDC-131721],15.12%,–
Cc1nc2ccccc2n1C1CC2CCC(C1)N2CCCC1(c2ccccc2)CCN(C(=O)OCc2ccccc2)CC1 (stereo not shown) [TCMDC-138708],52.65%,–
O=C(N[C@@H](CC1CCCCC1)C(=O)NCCN1CCOCC1)c1ccc(O)c(-c2ccc(Cl)c(Cl)c2)c1 [TCMDC-140854],37.92%,–
COc1ccc(C(F)(F)F)cc1N1CCN(CCCCNC(=O)c2ccc(NC(=O)c3ccc(Cl)cc3)cc2)CC1 [TCMDC-138258],-21.85%,–
Oc1ccc(Br)cc1C(O)CNCc1ccccc1OCc1ccccc1 (stereo not drawn) [TCMDC-140564],21.06%,–
c1cc2[nH]c(CCc3nc4cc(C5=NC6CCCCC6N5)ccc4[nH]3)nc2cc1C1=NC2CCCCC2N1 (stereo not shown) [TCMDC-137238],-12.99%,–
